Assay results: PubChem BioAssay (EPA / NIEHS)
Inconclusive results are not listed. The source made the active and inactive calls. How the source made its calls, unless noted: active means hit-call score of the fitted dose curve at least 0.9, where 1 is the maximum; inactive means score below 0.9.

Tests used:
[1] = read-out: Interleukin-1 alpha (IL1a), IL1A (gene 3552); assay: BSK_LPS_IL1a: BioMAP Diversity Plus: LPS Assay for Interleukin-1 alpha (IL1a) Biomarker Activity (AID 2283080); conditions: primary human HUVEC with PBMC; actives raise or lower the signal
Method in brief: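 HUVEC/PBMC co-culture, LPS system; 24 h after dosing; IL-1a by ELISA; gain or loss of signal fitted bidirectionally vs DMSO baseline.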

[2] = BSK_LPS_PGE2: BioMAP Diversity Plus: LPS Assay for Prostaglandin E2 (PGE2) Biomarker Activity (AID 2283082); conditions: primary human HUVEC with PBMC; actives raise or lower the signal
Method in brief: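 HUVEC plus human PBMC co-culture stimulated with LPS; secreted PGE2 quantified by ELISA 24 h after chemical dosing. Activity fitted bidirectionally against DMSO baseline; parallel SRB staining (0.1% SRB after 10% TCA fixation, 560 nm) flags overt cytotoxicity.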

[3] = read-out: Macrophage colony-stimulating factor (MCSF), CSF1 (gene 1435); assay: BSK_LPS_MCSF: BioMAP Diversity Plus: LPS Assay for Macrophage colony-stimulating factor (MCSF) Biomarker Activity (AID 2283083); conditions: primary human HUVEC with PBMC; actives raise or lower the signal
Method in brief: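 HUVEC + PBMC co-culture (human primary), 24 h post-dose; M-CSF by ELISA; gain/loss of signal fitted bidirectionally vs DMSO baseline.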

[4] = read-out: Tissue Factor, F3 (gene 2152); assay: BSK_LPS_TissueFactor: BioMAP Diversity Plus: LPS Assay for Tissue Factor Biomarker Activity (AID 2283084); conditions: primary human HUVEC with PBMC; actives raise or lower the signal
Method in brief: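 HUVEC/PBMC co-culture, LPS-activated; CD142 ELISA read 24 h post-dose; bidirectional curve fit vs DMSO negative control.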

[5] = read-out: Tumor necrosis factor (Homo sapiens) (UniProt P01375); assay: BSK_LPS_TNFa: BioMAP Diversity Plus: LPS Assay for Tumour Necrosis Factor alpha (TNFa) Biomarker Activity (AID 2283085); conditions: primary human HUVEC with PBMC; actives raise or lower the signal
Method in brief: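 Human umbilical vein endothelial cells co-cultured with PBMC and stimulated with LPS. TNFa was measured by ELISA 24 h after chemical dosing, fitted bidirectionally relative to DMSO.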

[6] = read-out: Vascular cell adhesion molecule 1 (VCAM1), VCAM1 (gene 7412); assay: BSK_LPS_VCAM1: BioMAP Diversity Plus: LPS Assay for Vascular cell adhesion molecule 1 (VCAM1) Biomarker Activity (AID 2283086); conditions: primary human HUVEC with PBMC; actives raise or lower the signal
Method in brief: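 Human umbilical vein endothelial cells co-cultured with PBMC and stimulated with LPS; VCAM-1 measured by ELISA 24 h after dosing. Bidirectional curve fitting against DMSO baseline; cytotoxicity tracked in parallel by SRB total-protein staining.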

[7] = read-out: CD38, CD38 (gene 952); assay: BSK_SAg_CD38: BioMAP Diversity Plus: SAg Assay for CD38 Biomarker Activity (AID 2283087); conditions: primary human HUVEC with PBMC; actives raise or lower the signal
Method in brief: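 Human HUVEC plus PBMC co-culture stimulated with superantigen; CD38 measured by ELISA 24 h after chemical dosing. Fluorescence read-out, bidirectional fit against DMSO; cytotoxicity tracked in parallel by SRB and Alamar Blue.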

[8] = read-out: CD40, CD40 (gene 958); assay: BSK_SAg_CD40: BioMAP Diversity Plus: SAg Assay for CD40 Biomarker Activity (AID 2283088); conditions: primary human HUVEC with PBMC; actives raise or lower the signal
Method in brief: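 HUVEC/PBMC co-culture, 24 h post-dose; CD40 by ELISA, fluorescence intensity; bidirectional fit vs DMSO negative control.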

[9] = read-out: CD69, CD69 (gene 969); assay: BSK_SAg_CD69: BioMAP Diversity Plus: SAg Assay for CD69 Biomarker Activity (AID 2283089); conditions: primary human HUVEC with PBMC; actives raise or lower the signal
Method in brief: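 Primary human vascular co-culture (umbilical vein endothelium with peripheral blood mononuclear cells) exposed to test chemical for 24 h. CD69 levels quantified by fluorescence ELISA; DMSO served as negative control for bidirectional fitting.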

[10] = read-out: Monocyte Chemoattractant Protein-1 (MCP1), CCL2 (gene 6347); assay: BSK_SAg_MCP1: BioMAP Diversity Plus: SAg Assay for Monocyte Chemoattractant Protein-1 (MCP1) Biomarker Activity (AID 2283090); conditions: primary human HUVEC with PBMC; actives raise or lower the signal
Method in brief: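 MCP-1 levels in the endothelial–PBMC SAg co-culture were quantified by ELISA at 24 h post-dosing; both increases and decreases versus DMSO scored. Cytotoxicity monitored by SRB total protein in parallel cultures.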

[11] = read-out: E-selectin (Homo sapiens) (UniProt P16581); assay: BSK_SAg_Eselectin: BioMAP Diversity Plus: SAg Assay for Eselectin Biomarker Activity (AID 2283091); conditions: primary human HUVEC with PBMC; actives raise or lower the signal
Method in brief: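 E-selectin ELISA readout at 24 h post-dosing in human umbilical vein endothelial cell/PBMC co-culture; gain or loss of signal fitted relative to DMSO baseline.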

[12] = read-out: Monokine induced gamma interferon (MIG), CXCL9 (gene 4283); assay: BSK_SAg_MIG: BioMAP Diversity Plus: SAg Assay for Monokine induced gamma interferon (MIG) Biomarker Activity (AID 2283092); conditions: primary human HUVEC with PBMC; actives raise or lower the signal
Method in brief: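 Endothelial cells and PBMC were co-cultured, exposed to test chemicals, and sampled 24 h later. MIG was measured by ELISA, and responses were fitted in both directions relative to DMSO.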

[13] = BSK_SAg_PBMCCytotoxicity: PBMC Cytotoxicity Assessment in the BioMAP Diversity Plus: SAg Assay (AID 2283093); conditions: primary human HUVEC with PBMC;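 further: PBMC viability measured as Alamar Blue reduction fluorescence at 546/580 nm; fitted both ways against DMSO so a hit may be loss or gain of signal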
Method in brief: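 HUVEC/PBMC co-culture; PBMC exposed to chemical 1 h before SEB and TSST-1 activation (20 ng/mL each), incubated 90 h, then Alamar Blue 6 h, fluorescence 546/580 nm. Bidirectional fit versus DMSO baseline.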

[14] = read-out: Interleukin-8 (IL8), CXCL8 (gene 3576); assay: BSK_SAg_IL8: BioMAP Diversity Plus: SAg Assay for Interleukin-8 (IL8) Biomarker Activity (AID 2283094); conditions: primary human HUVEC with PBMC; actives raise or lower the signal
Method in brief: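 Human umbilical vein endothelial cells co-cultured with PBMC, stimulated with superantigen; IL-8 measured by ELISA 24 h after chemical dosing. Bidirectional fitting versus DMSO; SRB staining in parallel cultures tracks cytotoxicity.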

[15] = BSK_SAg_Proliferation: Cell Proliferation Assessment in the BioMAP Diversity Plus: SAg Assay (AID 2283095); conditions: primary human HUVEC with PBMC
Method in brief: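 Human umbilical vein endothelial cells co-cultured with PBMC; sulforhodamine B total-protein staining (0.1% SRB after 10% TCA fixation, absorbance 560 nm) at 96 h in sub-confluent culture. Fitted bidirectionally against DMSO.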

[16] = BSK_SAg_SRB: Viability Assessment in the BioMAP Diversity Plus: SAg Assay (AID 2283096); conditions: primary human HUVEC with PBMC;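 further: cells read one day after compound addition; hits may be either gain or loss of signal compared with DMSO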
Method in brief: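 Human umbilical vein endothelial cells co-cultured with PBMC, read 24 h after compound dosing. Total protein measured by sulforhodamine B staining (0.1% SRB after 10% TCA fixation, absorbance 560 nm); bidirectional fit versus DMSO baseline.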

[17] = biological target: human CYP1A1, CYP1A1 (gene 1543) (UniProt P04798); assay: NVS_ADME_hCYP1A1: NovaScreen (NVS) CYP450-related Enzyme Activity (ADME) Assay for human CYP1A1 (AID 2283100; active means hit-call score of the fitted dose curve at least 0.9, where 1 is the maximum)
Method in brief: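 Read-out: fluorescence intensity from enzymatic turnover of substrate by recombinant CYP1A1, loss of signal indicating inhibition. Incubation 1 h post-dose. Primary single-point 10 uM in duplicate; actives rerun singly with top concentration 20 uM.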

Measured: outcome

Sequence of Tumor necrosis factor (Homo sapiens) (P01375 whole entry, looked up): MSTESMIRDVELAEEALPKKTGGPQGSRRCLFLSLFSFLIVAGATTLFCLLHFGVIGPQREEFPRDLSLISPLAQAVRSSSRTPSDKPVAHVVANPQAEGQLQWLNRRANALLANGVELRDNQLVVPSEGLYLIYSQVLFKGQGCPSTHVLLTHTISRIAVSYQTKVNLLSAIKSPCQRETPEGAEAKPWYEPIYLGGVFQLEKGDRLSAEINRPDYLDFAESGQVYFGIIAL
Sequence of E-selectin (Homo sapiens) (P16581 whole entry, looked up): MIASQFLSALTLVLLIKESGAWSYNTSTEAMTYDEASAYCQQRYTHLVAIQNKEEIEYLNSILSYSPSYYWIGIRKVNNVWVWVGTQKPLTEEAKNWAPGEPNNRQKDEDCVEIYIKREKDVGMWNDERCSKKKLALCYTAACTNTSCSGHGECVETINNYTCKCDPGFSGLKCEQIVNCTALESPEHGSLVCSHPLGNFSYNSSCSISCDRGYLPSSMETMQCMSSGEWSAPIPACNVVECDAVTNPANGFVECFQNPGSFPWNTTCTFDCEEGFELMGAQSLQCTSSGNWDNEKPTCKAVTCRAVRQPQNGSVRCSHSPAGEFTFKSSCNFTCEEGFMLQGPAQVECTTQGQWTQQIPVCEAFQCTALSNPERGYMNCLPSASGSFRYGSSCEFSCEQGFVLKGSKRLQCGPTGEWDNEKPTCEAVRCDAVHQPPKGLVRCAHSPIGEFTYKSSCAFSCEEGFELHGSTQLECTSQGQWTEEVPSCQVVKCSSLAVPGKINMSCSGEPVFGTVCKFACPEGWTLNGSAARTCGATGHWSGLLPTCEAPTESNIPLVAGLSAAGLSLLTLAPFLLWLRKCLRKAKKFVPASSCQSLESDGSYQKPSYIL
Sequence of human CYP1A1, CYP1A1 (gene 1543) (P04798 whole entry, looked up): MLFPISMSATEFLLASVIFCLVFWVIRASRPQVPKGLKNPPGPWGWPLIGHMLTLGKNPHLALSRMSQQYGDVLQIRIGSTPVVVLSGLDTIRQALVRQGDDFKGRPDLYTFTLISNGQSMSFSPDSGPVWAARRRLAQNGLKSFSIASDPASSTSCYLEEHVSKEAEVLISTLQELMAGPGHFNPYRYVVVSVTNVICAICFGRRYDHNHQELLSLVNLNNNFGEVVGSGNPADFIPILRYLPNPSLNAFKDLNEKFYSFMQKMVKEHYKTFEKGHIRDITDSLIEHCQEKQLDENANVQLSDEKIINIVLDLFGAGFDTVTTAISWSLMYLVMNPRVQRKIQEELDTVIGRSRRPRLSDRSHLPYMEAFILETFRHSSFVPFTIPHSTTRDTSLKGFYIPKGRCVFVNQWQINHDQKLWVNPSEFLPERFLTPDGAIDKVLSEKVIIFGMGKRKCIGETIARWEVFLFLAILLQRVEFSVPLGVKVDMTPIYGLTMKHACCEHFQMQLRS

O=C(O)CCC(F)(F)C(F)(F)C(F)(F)F
not listed: [17]
inactive: all other assays above

COC(F)(C(F)F)C(F)(F)F (stereo not drawn)
not listed: [9] | [17]
inactive: all other assays above

NCC(F)(F)C(F)(F)C(F)(F)C(F)(F)C(F)(F)C(F)(F)C(F)(F)C(F)(F)F
not listed: [9] | [17]
inactive: all other assays above

CCCCCCCCn1sc(Cl)c(Cl)c1=O
inactive: [17]

Nc1cc([N+](=O)[O-])cc(Cl)c1O
not listed: [17]
inactive: all other assays above
